Laboratory results reported in PubChem BioAssay AID720650 (Broad Institute, 2013).
A number with no mark means an inactive call. The source made the active and inactive calls. The rule behind the calls is not given here.

Assay: C difficile toxins, biochemical counterscreen, UDPG substrate absence, confirmatory dose response (AID 720650)
Details: series mostly up to 19.5 µM

| SMILES | AC50 |
| --- | --- |
| CC(C)(Oc1ccc(Cl)cc1)C(=O)NC1CC1 | inactive |
| Cc1cnc([N+](=O)[O-])n1CCOC(=O)NC(=O)c1ccc(F)cc1 | inactive |
| Cc1ccc2nc(-c3ccc4c(c3)OCCO4)cn2c1 | 12.4 µM (active) |
| COc1ccc(C(=O)Nc2ccccc2C(=O)O)cc1Cl | > 39 µM |
| COc1cc(/C=C/C(=O)OCC(=O)NC(=O)NC(C)(C)C)ccc1O | inactive |
| CC12CCC3C(=CCc4cc(O)ccc43)C1CC(=NO)C2O (configuration not stated) | 19.4 µM (active) |
| CC(=O)Nc1cc(-c2ccc(F)cc2)[nH]n1 | 2.6 µM (active) |
| Cc1ccc(S(=O)(=O)N2CCOCC2)cc1C(=O)NCCCN1CCCC1=O | inactive |
| CC1CCN(CCCn2c(=S)[nH]c3c(sc4ccccc43)c2=O)CC1 | > 39 µM |
| O=C(NCc1cccnc1)c1cc(C2CCCCN2S(=O)(=O)c2cccc3cccnc23)on1 (configuration not stated) | inactive |
| Cc1c(CNC(=O)c2c([N+](=O)[O-])cnn2C)cnn1C | inactive |
| c1ccc(SCc2nc3ccccc3s2)nc1 | inactive |
| CN(C)CC(=O)N1CC[C@@H]2[C@H]1c1cc(-c3ccccc3)ccc1N(C)[C@H]2CO | 14.1 µM (active) |
| C[C@H](CO)N1C[C@H](C)[C@@H](CN(C)C(=O)Nc2ccc(C(F)(F)F)cc2)Oc2c(NS(=O)(=O)c3cn(C)cn3)cccc2C1=O | > 39 µM |
| COc1cc(C=NNC(=O)c2ccccc2-n2cccc2)ccc1O | inactive |
| CCOC(=O)N1CCN(C(=S)NC(=O)c2ccc(F)c(F)c2)CC1 | inactive |
| COc1ccc(CC(=O)C2C(=O)N(C)c3ccccc32)cc1OC (configuration not stated) | inactive |
